# Laboratory results from the supplement of paper PMC8728848.
# The sample as a whole holds a higher share of the strongest signals than the screen did.
# B1: Epa1-NP-mutant-D229G (Candida glabrata), Q6VBJ0 (protein)
# chain: MILNPALFLNKCVCIYTTLILLLLTNGGYATSSNDISLASKDPTTFPLGCSPDITTPKKGLSMELYSYDFRKKGSYPCWDAAYLDPNYPRTGYKSHRLLAKVDGVTGNINFYYHATKGCTPQLGHLPASYNYPKPLTMTNFTMLLYGYFRPKVTGFHTFTISADDLLFVNFGAGNAFDCCRRDSSADHFGNYQAYAIWGSKTAKDELTVHLDAGVYYPIRLFYNNREYGGALSFTFKTESNENTVSDFSEYFFSLDDTEEGCPGLISYDSSCASVKTSKIIGIDYHTETPNENLVPITKTIYHLGIPCTGTTTTPLCGSGFYDPLANKCVTINTSSTSSVTKTTSHTTSKEVSFHSSISSQKTLIPKSIPSPYGPIKSQSIPTEMETSSEISSSEYAFSDVISTPSHSPYTKKHSSLNSSSYTSTVIHSLTSYSISQGIFSTSLSEQNITSKSSTDKFSTATSMSNNITQSSIIISQFSTNNENYTTTSMHTSSDKISTETLNNSISTTTSILFSNSSTILKNNTTIISSDKDTHYHPVNPTIVCSTNKTEIICASITQPSISNSNNHWSSSVLKFNSTTVRSTLPSSAGSNETSINVPFSSSTESNTSTSSTSTSNSKMVRSTLPSSAGSNETSISVPFSSSTESNTSTSSTSTSNSKMVRSTLPSSAGSNETSINVPFSSSTESNTSTSSTSTSNSKTVRSTPFSSAGIIMTSLSQRNNKSASSYASSNSKCYNTADSCRKVHSTPSYLLTSSYTSEGVDYDCSLVSTKLKINDTNCVNNKHTTKSCLKTSVTTTIPTLEIKTARKSSSNTIGLHSYPTSSPNKSISSAPIIGYISSFKTIKTASPSYQTSDLTTITTITSLNNPGSTAVENTHESNDKSRKTSSNDISSKHSVIKETKDAVESSNKSHQTNTLKCSSIIIASSSHNSYESLGGTTLTLTLSKVYSPQNNDTLPFLEISEVNPSRTVLPESSKMMQYLTSTEERNKTARNTIATNIVSISTFHFEGEGNAIRMGYTQLLLMLIGIIVMNIGT
# How the values were obtained:
# Assay in all cases: glycan array binding signal (z-score within array); higher = stronger binding
# Settings in all cases: glycan notation: IUPAC condensed, linker removed; mutation: D229G
# [1] = biological target: Gal(b1-4)GlcNAc(b1-3)Gal(b1-4)[Fuc(a1-3)]GlcNAc(b1-3)Gal(b1-4)[Fuc(a1-3)]GlcNAc
# Procedure, shortened: (§1)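 The binding signal is a Z-score computed within each array. Data were drawn from 3228 arrays in the Consortium for Functional Glycomics database, restricted to those with a known protein sequence. Scores were averaged over arrays of the same protein sequence at different concentrations or buffers, and over linkers, and negative values can be taken as non-binding.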
# [2] = biological target: Gal(b1-4)GlcNAc(b1-3)[Gal(b1-4)GlcNAc(b1-6)]Gal(b1-4)GlcNAc
# Procedure, shortened: as §1
# [3] = biological target: Gal3S(b1-3)GalNAc
# Procedure, shortened: as §1
# [4] = biological target: Gal3S(b1-4)[Fuc(a1-3)]Glc6S
# Procedure, shortened: as §1
# [5] = biological target: Gal3S6S(b1-4)GlcNAc
# Procedure, shortened: as §1
# [6] = biological target: Gal4S6S(b1-4)GlcNAc
# Procedure, shortened: as §1
# [7] = biological target: Gal6S(b1-4)GlcNAc6S
# Procedure, shortened: as §1
# [8] = biological target: GalNAc(a1-3)GalNAc
# Procedure, shortened: as §1
# [9] = biological target: GalNAc(b1-4)Gal(b1-4)Glc
# Procedure, shortened: as §1
# [10] = biological target: GalNAc(b1-4)GlcNAc(b1-2)Man(a1-3)[GalNAc(b1-4)GlcNAc(b1-2)Man(a1-6)]Man(b1-4)GlcNAc(b1-4)GlcNAc
# Procedure, shortened: as §1
# [11] = biological target: GalNAc(b1-6)GalNAc
# Procedure, shortened: as §1
# [12] = biological target: GlcNAc(a1-3)Gal(b1-4)GlcNAc
# Procedure, shortened: as §1
# [13] = biological target: GlcNAc(a1-4)Gal(b1-4)GlcNAc(b1-3)Gal(b1-4)GlcNAc
# Procedure, shortened: as §1
# [14] = biological target: GlcNAc(a1-4)Gal(b1-4)GlcNAc(b1-3)Gal(b1-4)GlcNAc(b1-3)Gal(b1-4)GlcNAc
# Procedure, shortened: as §1
# [15] = biological target: GlcNAc(b1-3)Gal(b1-4)GlcNAc(b1-3)Gal(b1-4)GlcNAc(b1-3)Gal(b1-4)GlcNAc(b1-3)Gal(b1-4)GlcNAc(b1-2)Man(a1-3)[GlcNAc(b1-3)Gal(b1-4)GlcNAc(b1-3)Gal(b1-4)GlcNAc(b1-3)Gal(b1-4)GlcNAc(b1-3)Gal(b1-4)GlcNAc(b1-2)Man(a1-6)]Man(b1-4)GlcNAc(b1-4)[Fuc(a1-6)]GlcNAc
# Procedure, shortened: as §1
# [16] = biological target: GlcNAc(b1-3)Gal(b1-4)GlcNAc(b1-3)Gal(b1-4)GlcNAc(b1-3)Gal(b1-4)GlcNAc(b1-3)Gal(b1-4)GlcNAc(b1-2)[GlcNAc(b1-3)Gal(b1-4)GlcNAc(b1-3)Gal(b1-4)GlcNAc(b1-3)Gal(b1-4)GlcNAc(b1-3)Gal(b1-4)GlcNAc(b1-6)]Man(a1-6)[GlcNAc(b1-3)Gal(b1-4)GlcNAc(b1-3)Gal(b1-4)GlcNAc(b1-3)Gal(b1-4)GlcNAc(b1-3)Gal(b1-4)GlcNAc(b1-2)Man(a1-3)]Man(b1-4)GlcNAc(b1-4)[Fuc(a1-6)]GlcNAc
# Procedure, shortened: as §1
# [17] = biological target: GlcNAc(b1-3)Man
# Procedure, shortened: as §1
# [18] = biological target: GlcNAc(b1-4)GlcNAc(b1-4)GlcNAc
# Procedure, shortened: as §1
# [19] = biological target: Man(a1-3)[Man(a1-6)]Man(a1-6)[Man(a1-2)Man(a1-3)]Man(b1-4)GlcNAc(b1-4)GlcNAc
# Procedure, shortened: as §1
# [20] = biological target: Man(a1-3)[Man(a1-6)]Man(b1-4)GlcNAc(b1-4)[Fuc(a1-6)]GlcNAc
# Procedure, shortened: as §1
# [21] = biological target: Neu5Ac(a2-3)Gal(b1-3)GlcNAc6S
# Procedure, shortened: as §1
# [22] = biological target: Neu5Ac(a2-3)Gal(b1-3)]Neu5Ac(a2-3)Gal(b1-4)]GlcNAc
# Procedure, shortened: as §1
# [23] = biological target: Neu5Ac(a2-3)Gal(b1-4)GlcNAc(b1-6)[Gal(b1-3)]GalNAc
# Procedure, shortened: as §1
# [24] = biological target: Neu5Ac(a2-6)Gal
# Procedure, shortened: as §1
# [25] = biological target: Neu5Ac(a2-6)Gal(b1-4)GlcNAc(b1-2)Man
# Procedure, shortened: as §1
# [26] = biological target: Neu5Ac(a2-6)Gal(b1-4)GlcNAc(b1-3)Gal(b1-4)GlcNAc(b1-3)[Neu5Ac(a2-6)Gal(b1-4)GlcNAc(b1-3)Gal(b1-4)GlcNAc(b1-6)]GalNAc
# Procedure, shortened: as §1
# [27] = biological target: Neu5Ac(a2-6)Gal(b1-4)GlcNAc(b1-3)Gal(b1-4)[Fuc(a1-3)]GlcNAc(b1-3)Gal(b1-4)[Fuc(a1-3)]GlcNAc
# Procedure, shortened: as §1
# [28] = biological target: Neu5Ac(a2-6)GalNAc(b1-4)GlcNAc6S
# Procedure, shortened: as §1
# [29] = biological target: Neu5Ac(a2-8)Neu5Ac(a2-3)Gal(b1-3)GalNAc(b1-4)[Neu5Ac(a2-3)]Gal(b1-4)Glc
# Procedure, shortened: as §1
# [30] = biological target: Neu5Ac(a2-8)Neu5Ac(a2-3)[Gal(b1-3)GalNAc(b1-4)]Gal(b1-4)Glc
# Procedure, shortened: as §1
# [31] = biological target: Neu5Ac(a2-8)Neu5Ac(a2-8)Neu5Ac(a2-3)[GalNAc(b1-4)]Gal(b1-4)Glc
# Procedure, shortened: as §1
# [32] = biological target: Neu5Gc(a2-6)GalNAc
# Procedure, shortened: as §1
binder,measurement,setting,value
B1,glycan array binding signal (z-score),[1],-0.579
same,glycan array binding signal (z-score),[2],0.003
same,glycan array binding signal (z-score),[3],-0.232
same,glycan array binding signal (z-score),[4],1.6
same,glycan array binding signal (z-score),[5],2.68
same,glycan array binding signal (z-score),[6],1.06
same,glycan array binding signal (z-score),[7],10.9
same,glycan array binding signal (z-score),[8],0.722
same,glycan array binding signal (z-score),[9],0.754
same,glycan array binding signal (z-score),[10],1.11
same,glycan array binding signal (z-score),[11],0.649
same,glycan array binding signal (z-score),[12],-0.409
same,glycan array binding signal (z-score),[13],0.024
same,glycan array binding signal (z-score),[14],-0.64
same,glycan array binding signal (z-score),[15],0.489
same,glycan array binding signal (z-score),[16],0.337
same,glycan array binding signal (z-score),[17],-0.859
same,glycan array binding signal (z-score),[18],0.36
same,glycan array binding signal (z-score),[19],0.04
same,glycan array binding signal (z-score),[20],-0.736
same,glycan array binding signal (z-score),[21],-0.064
same,glycan array binding signal (z-score),[22],0.197
same,glycan array binding signal (z-score),[23],0.933
same,glycan array binding signal (z-score),[24],0.425
same,glycan array binding signal (z-score),[25],0.054
same,glycan array binding signal (z-score),[26],3.67
same,glycan array binding signal (z-score),[27],1.65
same,glycan array binding signal (z-score),[28],0.733
same,glycan array binding signal (z-score),[29],-0.032
same,glycan array binding signal (z-score),[30],0.215
same,glycan array binding signal (z-score),[31],-0.436
same,glycan array binding signal (z-score),[32],-0.701
